Measured values reported in the supplement of paper PMC9794691.

Test system: PC9
Assay: area under confluence curve of osimertinib + compound combination regimen (DTP regrowth); compare to osimertinib-only DTP control AUC of the same experiment (AUC (confluence x time, arbitrary))
Description: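 compare to osimertinib-only DTP control AUC of the same experiment; Long-term drug-tolerant persister (DTP) screen in EGFR-mutant NSCLC cell lines in 48-well plates. The test compound was given at one fixed dose with osimertinib, either upfront (from day 0 to the DTP stage at 10-21 days, then drug-free medium) or sequentially (osimertinib alone to the DTP stage, then the test compound). IncuCyte confluence was tracked until osimertinib-only controls regrew, and AUC was computed in Prism. AUC scale depends on experiment duration, so each row carries the same-experiment osimertinib-only DTP and DMSO control AUCs; combination activity = control minus combo AUC. Osimertinib dose not stated.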

Cc1nc(-c2nc(-c3ccc(OC(F)(F)F)cc3)no2)nn1Cc1cccc(N2CCC(S(C)(=O)=O)CC2)c1 + C=CC(=O)Nc1cc(Nc2nccc(-c3cn(C)c4ccccc34)n2)c(OC)cc1N(C)CCN(C)C [osimertinib]
area under confluence curve (test compound dose 10 nM, dosing schedule: sequential, osimertinib-only DTP control AUC in same experiment: 11178, DMSO control AUC in same experiment: 18385): 9950 | area under confluence curve (test compound dose 10 nM, dosing schedule: sequential, osimertinib-only DTP control AUC in same experiment: 12231, DMSO control AUC in same experiment: 19076): 3870 | area under confluence curve (test compound dose 10 nM, dosing schedule: upfront, osimertinib-only DTP control AUC in same experiment: 16535, DMSO control AUC in same experiment: 19076): 12500 | area under confluence curve (test compound dose 10 nM, dosing schedule: upfront, osimertinib-only DTP control AUC in same experiment: 16887, DMSO control AUC in same experiment: 18385): 15300

COC(=O)c1ccc([C@H]2c3[nH]c4ccccc4c3C[C@H](C(=O)OC)N2C(=O)CCl)cc1 + C=CC(=O)Nc1cc(Nc2nccc(-c3cn(C)c4ccccc34)n2)c(OC)cc1N(C)CCN(C)C [osimertinib]
area under confluence curve (test compound dose 100 nM, dosing schedule: sequential, osimertinib-only DTP control AUC in same experiment: 8716, DMSO control AUC in same experiment: 45737): 655 | area under confluence curve (test compound dose 100 nM, dosing schedule: sequential, osimertinib-only DTP control AUC in same experiment: 10175, DMSO control AUC in same experiment: 27958): 1250 | area under confluence curve (test compound dose 100 nM, dosing schedule: sequential, osimertinib-only DTP control AUC in same experiment: 14030, DMSO control AUC in same experiment: 30326): 1840 | area under confluence curve (test compound dose 100 nM, dosing schedule: upfront, osimertinib-only DTP control AUC in same experiment: 11096, DMSO control AUC in same experiment: 45737): 12700 | area under confluence curve (test compound dose 100 nM, dosing schedule: upfront, osimertinib-only DTP control AUC in same experiment: 16134, DMSO control AUC in same experiment: 27958): 13900 | area under confluence curve (test compound dose 100 nM, dosing schedule: upfront, osimertinib-only DTP control AUC in same experiment: 20885, DMSO control AUC in same experiment: 30326): 13600

C/C=C/Cn1cc(-c2cc(OC)c(C(=O)N3CCOCC3)cc2OC)c2cc(C)[nH]c2c1=O + C=CC(=O)Nc1cc(Nc2nccc(-c3cn(C)c4ccccc34)n2)c(OC)cc1N(C)CCN(C)C [osimertinib]
area under confluence curve (test compound dose 100 nM, dosing schedule: sequential, osimertinib-only DTP control AUC in same experiment: 12891, DMSO control AUC in same experiment: 44384): 7150 | area under confluence curve (test compound dose 100 nM, dosing schedule: upfront, osimertinib-only DTP control AUC in same experiment: 16570, DMSO control AUC in same experiment: 44384): 7750

C=CCn1c(=O)c2cnc(Nc3ccc(N4CCN(C)CC4)cc3)nc2n1-c1cccc(C(C)(C)O)n1 + C=CC(=O)Nc1cc(Nc2nccc(-c3cn(C)c4ccccc34)n2)c(OC)cc1N(C)CCN(C)C [osimertinib]
area under confluence curve (test compound dose 100 nM, dosing schedule: sequential, osimertinib-only DTP control AUC in same experiment: 15001, DMSO control AUC in same experiment: 22064): 13500 | area under confluence curve (test compound dose 100 nM, dosing schedule: sequential, osimertinib-only DTP control AUC in same experiment: 15044, DMSO control AUC in same experiment: 30604): 11300 | area under confluence curve (test compound dose 100 nM, dosing schedule: upfront, osimertinib-only DTP control AUC in same experiment: 20672, DMSO control AUC in same experiment: 30604): 16100 | area under confluence curve (test compound dose 100 nM, dosing schedule: upfront, osimertinib-only DTP control AUC in same experiment: 24924, DMSO control AUC in same experiment: 22064): 20200

COc1nnc2ccc(N3CCC(c4ccc(OCCN5CCN(C)C(=O)[C@H]5C)cc4)CC3)nn12 + C=CC(=O)Nc1cc(Nc2nccc(-c3cn(C)c4ccccc34)n2)c(OC)cc1N(C)CCN(C)C [osimertinib]
area under confluence curve (test compound dose 300 nM, dosing schedule: sequential, osimertinib-only DTP control AUC in same experiment: 3562, DMSO control AUC in same experiment: 31840): 2500 | area under confluence curve (test compound dose 300 nM, dosing schedule: sequential, osimertinib-only DTP control AUC in same experiment: 10968, DMSO control AUC in same experiment: 21594): 7840 | area under confluence curve (test compound dose 300 nM, dosing schedule: sequential, osimertinib-only DTP control AUC in same experiment: 12231, DMSO control AUC in same experiment: 19076): 5480 | area under confluence curve (test compound dose 300 nM, dosing schedule: sequential, osimertinib-only DTP control AUC in same experiment: 12891, DMSO control AUC in same experiment: 44384): 2120 | area under confluence curve (test compound dose 300 nM, dosing schedule: upfront, osimertinib-only DTP control AUC in same experiment: 16535, DMSO control AUC in same experiment: 19076): 15300 | area under confluence curve (test compound dose 300 nM, dosing schedule: upfront, osimertinib-only DTP control AUC in same experiment: 16570, DMSO control AUC in same experiment: 44384): 19700 | area under confluence curve (test compound dose 300 nM, dosing schedule: upfront, osimertinib-only DTP control AUC in same experiment: 17834, DMSO control AUC in same experiment: 21594): 15800 | area under confluence curve (test compound dose 300 nM, dosing schedule: upfront, osimertinib-only DTP control AUC in same experiment: 19015, DMSO control AUC in same experiment: 31840): 27400

CN(C)CCCOc1ccc(-c2ccc3ncc4c(c3c2)n(C2CCOCC2)c(=O)n4C)cn1 + C=CC(=O)Nc1cc(Nc2nccc(-c3cn(C)c4ccccc34)n2)c(OC)cc1N(C)CCN(C)C [osimertinib]
area under confluence curve (test compound dose 300 nM, dosing schedule: sequential, osimertinib-only DTP control AUC in same experiment: 7760, DMSO control AUC in same experiment: 29563): 4600 | area under confluence curve (test compound dose 300 nM, dosing schedule: sequential, osimertinib-only DTP control AUC in same experiment: 15001, DMSO control AUC in same experiment: 22064): 14800 | area under confluence curve (test compound dose 300 nM, dosing schedule: sequential, osimertinib-only DTP control AUC in same experiment: 15044, DMSO control AUC in same experiment: 30604): 3980 | area under confluence curve (test compound dose 300 nM, dosing schedule: upfront, osimertinib-only DTP control AUC in same experiment: 11798, DMSO control AUC in same experiment: 29563): 5590 | area under confluence curve (test compound dose 300 nM, dosing schedule: upfront, osimertinib-only DTP control AUC in same experiment: 20672, DMSO control AUC in same experiment: 30604): 5990 | area under confluence curve (test compound dose 300 nM, dosing schedule: upfront, osimertinib-only DTP control AUC in same experiment: 24924, DMSO control AUC in same experiment: 22064): 22400

CN(C)C(=O)c1cc2cnc(Nc3ccc(N4CCNCC4)cn3)nc2n1C1CCCC1 [Ribociclib] + C=CC(=O)Nc1cc(Nc2nccc(-c3cn(C)c4ccccc34)n2)c(OC)cc1N(C)CCN(C)C [osimertinib]
area under confluence curve (test compound dose 300 nM, dosing schedule: sequential, osimertinib-only DTP control AUC in same experiment: 23366, DMSO control AUC in same experiment: 88996): 13600 | area under confluence curve (test compound dose 300 nM, dosing schedule: upfront, osimertinib-only DTP control AUC in same experiment: 29852, DMSO control AUC in same experiment: 88996): 20500

COc1cc(CCc2cc(NC(=O)c3ccc(N4CC(C)NC(C)C4)cc3)n[nH]2)cc(OC)c1 (stereo not given) + C=CC(=O)Nc1cc(Nc2nccc(-c3cn(C)c4ccccc34)n2)c(OC)cc1N(C)CCN(C)C [osimertinib]
area under confluence curve (test compound dose 1000 nM, dosing schedule: sequential, osimertinib-only DTP control AUC in same experiment: 9508, DMSO control AUC in same experiment: 26668): 4800 | area under confluence curve (test compound dose 1000 nM, dosing schedule: sequential, osimertinib-only DTP control AUC in same experiment: 10968, DMSO control AUC in same experiment: 21594): 7160 | area under confluence curve (test compound dose 1000 nM, dosing schedule: upfront, osimertinib-only DTP control AUC in same experiment: 11298, DMSO control AUC in same experiment: 26668): 2090 | area under confluence curve (test compound dose 1000 nM, dosing schedule: upfront, osimertinib-only DTP control AUC in same experiment: 17834, DMSO control AUC in same experiment: 21594): 6660

C[C@@H]1COCCN1c1cc(C2([S@](C)(=N)=O)CC2)nc(-c2cc[nH]c3nccc2-3)n1 + C=CC(=O)Nc1cc(Nc2nccc(-c3cn(C)c4ccccc34)n2)c(OC)cc1N(C)CCN(C)C [osimertinib]
area under confluence curve (test compound dose 1000 nM, dosing schedule: sequential, osimertinib-only DTP control AUC in same experiment: 15001, DMSO control AUC in same experiment: 22064): 14300 | area under confluence curve (test compound dose 1000 nM, dosing schedule: sequential, osimertinib-only DTP control AUC in same experiment: 15044, DMSO control AUC in same experiment: 30604): 12300 | area under confluence curve (test compound dose 1000 nM, dosing schedule: upfront, osimertinib-only DTP control AUC in same experiment: 20672, DMSO control AUC in same experiment: 30604): 15900 | area under confluence curve (test compound dose 1000 nM, dosing schedule: upfront, osimertinib-only DTP control AUC in same experiment: 24924, DMSO control AUC in same experiment: 22064): 16500
